Inconclusive results are not listed. Unmarked numbers belong to inactive results. Calls of active or inactive are those of the source. The call rests on the fitted dose curve; in most records, active means well fitted inhibition curve with a large enough effect; inconclusive means small, poorly fitted or top-dose-only effect; inactive means flat fitted curve, though single readings scatter.
Biological target: Calcium and integrin-binding protein 1 (Homo sapiens) (UniProt Q99828)
Experiment: Primary qHTS for Identification of Calcium Integrin Binding Protein 1 (CIB1) Competitor (AID 1508620); further: top concentration of the series differs between compounds
Details: CIB1-GST / FITC-alphaIIb peptide fluorescence polarization; series mostly up to 114 µM; activity change, negative = inhibition: at the top concentration
How it was run: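 Fluorescence polarization competition: GST-tagged CIB1 (1 uM final) preincubated with compound 15 min at room temperature, then FITC-labelled alphaIIb peptide (100 nM final) added. After 15 min at room temperature, polarization read at Ex 480/Em 540.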
On the % scale 0 is the no-effect control and ±100 the full control effect.

Chain of Calcium and integrin-binding protein 1 (Homo sapiens) (Q99828 whole entry, looked up): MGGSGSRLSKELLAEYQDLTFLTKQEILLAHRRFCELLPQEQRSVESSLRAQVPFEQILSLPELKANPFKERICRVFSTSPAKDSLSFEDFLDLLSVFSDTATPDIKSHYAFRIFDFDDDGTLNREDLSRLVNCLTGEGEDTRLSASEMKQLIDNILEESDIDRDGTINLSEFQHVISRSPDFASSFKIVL

First: CC(=O)Nc1ccc(OC2=NS(=O)(=O)c3ccccc32)cc1
Second: O=C(Nc1ccc(Oc2ccccc2)cc1)Nc1nnc(-c2ccncc2)s1
The “activity change, negative = inhibition” value of the first is higher: 6.15% for the first, 1.14% for the second.

Compared with C#CCOc1ccc(C(C)=O)cc1-c1nnc2n1N=C(c1ccc(OC)c(O[C@@H]3CCOC3)c1)CS2, COc1cc(-c2ccc3ncnc(NCc4cccs4)c3c2)cc(OC)c1OC is lower in “activity change, negative = inhibition” value: -1.87% for the first, -3.42% for the second.

Going from Cc1ccc2nc3sc(C(=O)N4CCOCC4)cc3cc2c1 to Cc1cccc(-n2cnc3cc(C(=O)N4CCOCC4)ccc32)c1, the “activity change, negative = inhibition” value rises from -2.35% to 0.762%.

Going from Cc1cccc(-n2cnc3cc(C(=O)N4CCC(c5ccccc5)CC4)ccc32)c1 to Cc1ccc(OCCn2c(CCNC(=O)c3ccccc3)nc3ccccc32)cc1, the “activity change, negative = inhibition” value rises from -9.9% to 4.39%.

Compared with CC(=O)Nc1sc2c(c1-c1ccccc1F)CCNC2, CC(=O)Nc1sc2c(c1-c1ccccc1)CCNC2 is lower in “activity change, negative = inhibition” value: 1.4% for the first, -2.49% for the second.

Going from CCOC(=O)c1ccc(-c2ccc3ncnc(N(C)Cc4sccc4C)c3c2)o1 to Cc1nc(CNc2ncnc3ccc(-c4oc(-c5ccccc5)nc4C)cc23)cs1, the “activity change, negative = inhibition” value falls from 4.01% to -2.42%.

First: CC(C)c1ccccc1-c1nc(NCc2ccc(-c3cccnc3)cc2)c2cccn2n1
Second: Cc1nnc(-c2ccccc2C(C)C)nc1NCc1ccc(-c2cccnc2)cc1
The “activity change, negative = inhibition” value of the first is higher: -4.05% for the first, -4.41% for the second.

Compared with CC(C)Oc1ccc(-c2ccc(=O)n(CC(=O)NCCc3ccccc3)n2)cc1, O=c1c2ccccc2nc2sc(NCc3ccc(Sc4ccccc4)cc3)nn12 is higher in “activity change, negative = inhibition” value: -5.21% for the first, 4.21% for the second.

Compared with CCCCc1nnc(-c2cnn(C)c2N)n1CCCn1ccnc1, Cn1c2cc(CO)sc2c2cnn(Cc3ccccc3F)c(=O)c21 is lower in “activity change, negative = inhibition” value: 5.27% for the first, -2.78% for the second.

Compared with COc1ccccc1-c1ncc(C)c(NCc2ccc(-c3cccnc3)cc2)n1, Cc1cnc(-c2ccccc2C2COC2)nc1NCc1ccc(-c2cccnc2)cc1 is higher in “activity change, negative = inhibition” value: -1.16% for the first, 2.86% for the second.

First: COc1ccc(C2Nc3ccccc3C(=O)N2Cc2ccccc2)cc1COc1ccc(F)cc1 (centres undefined)
Second: COc1ccc(NC(=O)C2=C(C)NC(Nc3nc4ccccc4o3)=NC2c2ccccc2Br)cc1 (centres undefined)
The “activity change, negative = inhibition” value of the first is higher: 2.42% for the first, 0.993% for the second.

First: Cn1c2cc(S(C)(=O)=O)sc2c2cnn(Cc3ccccc3F)c(=O)c21
Second: Cc1ccc(NS(=O)(=O)c2ccc3c(c2)oc(=O)n3C)cc1C
The “activity change, negative = inhibition” value of the first is higher: 3.17% for the first, 1.77% for the second.

Going from Cc1cc(C)nc(NC(=S)N2CCN(c3cncc4ccccc34)CC2)c1 to Cc1ccccc1C(=O)N1CCc2cc(-c3nc(NC(=O)c4ccc5c(c4)OCO5)sc3C)ccc21, the “activity change, negative = inhibition” value rises from -3.93% to 0.109%.

Going from O=C(Nc1ccc2ccccc2c1)Nc1nnc(Br)s1 to Oc1cc(Nc2ccncc2)cc2cccnc12, the “activity change, negative = inhibition” value falls from 8.09% to -17.6%.

First: CC(C)(C)OC(=O)NCCOCCOCCOc1ccc(-c2no[n+]([O-])c2C#N)cc1
Second: Fc1cccc(CNc2ncnc3ccc(-c4ccoc4)cc23)c1
The “activity change, negative = inhibition” value of the first is higher: 1.77% for the first, -3.06% for the second.

Compared with NC(=O)C1CCN(c2nc(-c3ccc4c(c3)OCCO4)cs2)CC1, CCC(C)(CCN1CCOCC1)N(Cc1cc2ccccc2n(C)c1=O)C(=O)C1CCCCC1 (centres undefined) is higher in “activity change, negative = inhibition” value: 1.22% for the first, 2.28% for the second.

Compared with Fc1cc(-c2nc(Nc3ccc(F)c(F)c3)c3ccccc3n2)ccn1, O=[S+]([O-])(Nc1ccc(-c2nc3ccccc3[nH]2)cc1)c1ccc2c(c1)OCO2 is lower in “activity change, negative = inhibition” value: 5.17% for the first, -18.4% for the second.

Going from CC(=O)c1ccc(N2CCN(S(=O)(=O)c3ccc4c(c3)OCC(=O)N4)CC2)cc1 to N#Cc1cccc(NS(=O)(=O)c2ccc3c(c2)CCC(=O)N3)c1, the “activity change, negative = inhibition” value falls from 2.82% to 2.15%.

First: CC(=O)Nc1sc2c(c1-c1cccc3[nH]ncc13)CCNC2
Second: N#Cc1cccc(CSc2nc3ncc(Br)cc3[nH]2)c1
The “activity change, negative = inhibition” value of the first is higher: -1.12% for the first, -23.2% for the second.

With O=C(NC1CCCc2c1cnn2-c1ccc(F)cc1F)c1ccccn1 (centres undefined) the Potency was “inactive”.

— PubChem BioAssay (NCATS)
